Source: PubChem BioAssay AID1159580 (chemical genetic matrix, 2015)
Several values for one entry are separate records, joined by “and”; a condition that tells them apart may be missing. Equal entries are not always repeated. The campaign covered roughly 5,500 compounds. About 2,000 (36%) were called active. About 18% were inconclusive and are not listed. Cut-off read from the data, not from the text of the source: active = normalized growth mostly below about 0.91 (no sharp cut-off); inconclusive = no clear call, values can overlap the other calls; inactive = mostly above about 0.92. This is one part of the list.

Assay: chemical genetic growth profiling, strain panel (AID 1159580);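 note: tested at 20 µM; growth read once vehicle control cultures reached saturation at 30 °C; 1 = growth at the plate median or of vehicle wells; lower values mean less growth of the strain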
Details: S. cerevisiae deletion strains, growth OD

Measured: normalized growth

CO[C@]12C[C@@H](COC(=O)c3cncc(Br)c3)CN(C)[C@@H]1Cc1cn(C)c3cccc2c13
inactive: locus YAL013W, strain DEP1, hits give low values 1.01 | locus YAL021C, strain ccr4, hits give low values 0.973 | locus YAL026C, strain drs2, hits give low values 1 | locus YAL030W, strain snc1, hits give low values 1 | locus YBL061C, strain skt5, hits give low values 0.996 | locus YBR009C, strain hhf1, hits give low values 0.991 | locus YBR021W, strain FUR4, hits give low values 0.913 | locus YBR023C, strain chs3, hits give low values 0.979 | locus YBR171W, strain sec66, hits give low values 0.983 | locus YBR229C, strain ROT2, hits give low values 1 | locus YBR231C, strain swc5, hits give low values 0.951 | locus YBR279W, strain paf1, hits give low values 0.998 | locus YCL011C, strain gbp2, hits give low values 0.983 | locus YCL016C, strain dcc1, hits give low values 0.998 | locus YCL029C, strain bik1, hits give low values 1.02 | locus YCL069W, strain vba3, hits give low values 0.998 | locus YCR088W, strain abp1, hits give low values 1 | locus YDL005C, strain med2, hits give low values 0.979 | locus YDL035C, strain GPR1, hits give low values 0.99 | locus YDL040C, strain nat1, hits give low values 0.995 | locus YDL074C, strain BRE1, hits give low values 0.978 | locus YDL101C, strain DUN1, hits give low values 1.01 | locus YDL134C, strain PPH21, hits give low values 0.995 | locus YDL185W, strain tfp1, hits give low values 1 | locus YDL192W, strain arf1, hits give low values 1.01 | locus YDR001C, strain nth1, hits give low values 0.994 | locus YDR069C, strain doa4, hits give low values 0.966 | locus YDR101C, strain arx1, hits give low values 1 | locus YDR137W, strain rgp1, hits give low values 1.12 | locus YDR150W, strain NUM1, hits give low values 0.999 | locus YDR159W, strain sac3, hits give low values 1.01 | locus YDR162C, strain NBP2, hits give low values 1 | locus YDR195W, strain ref2 0.943 | locus YDR297W, strain sur2, hits give low values 0.987 | locus YDR318W, strain mcm21, hits give low values 1 | locus YDR334W, strain swr1, hits give low values 1 | locus YDR335W, strain msn5, hits give low values 0.986 | locus YDR388W, hits give low values 1 | locus YDR392W, strain spt3, hits give low values 0.93 | locus YDR502C, strain sam2, hits give low values 1 | locus YEL003W, strain gim4, hits give low values 0.988 | locus YEL037C, strain rad23, hits give low values 0.995 | locus YEL061C, strain CIN8 (second series), hits give low values 0.987 | locus YEL061C, strain CIN8, hits give low values 0.997 | locus YER015W, strain faa2, hits give low values 0.996 | locus YER016W, strain bim1, hits give low values 1 | locus YER110C, hits give low values 1.01 | locus YER111C, strain swi4, hits give low values 1.01 | locus YER155C, strain BEM2 (second series), hits give low values 0.912 | locus YER155C, strain BEM2, hits give low values 0.998 | locus YER167W, strain BCK2, hits give low values 1 | locus YFR010W, strain ubp6, hits give low values 0.99 | locus YGL078C, strain dbp3, hits give low values 1 | locus YGL086W, strain mad1, hits give low values 1 | locus YGL167C, strain pmr1, hits give low values 0.996 | locus YGL173C, strain kem1, hits give low values 0.989 | locus YGL227W, strain vid30, hits give low values 0.994 | locus YGL240W, strain doc1, hits give low values 0.95 | locus YGL248W, strain PDE1, hits give low values 1.01 | locus YGL253W, strain hxk2, hits give low values 0.998 | locus YGR078C, strain PAC10, hits give low values 0.974 | locus YGR135W, strain pre9, hits give low values 0.993 | locus YGR229C, strain SMI1, hits give low values 1 | locus YGR252W, strain gcn5, hits give low values 0.869 | locus YHR013C, strain ard1, hits give low values 1.02 | locus YHR027C, strain rpn1, hits give low values 0.988 | locus YHR030C, strain SLT2, hits give low values 1.01 and 0.979 | locus YHR079C, strain IRE1 (second series), hits give low values 1.01 | locus YHR079C, strain IRE1, hits give low values 0.957 | locus YHR094C, strain hxt1, hits give low values 1 | locus YHR129C, strain ARP1, hits give low values 1.02 | locus YHR142W, strain chs7, hits give low values 1.01 | locus YHR200W, strain rpn10, hits give low values 1 | locus YIL066C, strain RNR3, hits give low values 1 | locus YIL073C, strain SPO22, hits give low values 1 | locus YIL125W, strain kgd1, hits give low values 1.01 | locus YIR030C, strain dcg1, hits give low values 1.01 | locus YJL092W, strain hpr5, hits give low values 1 | locus YJL095W, strain BCK1 (second series), hits give low values 1 | locus YJL095W, strain BCK1, hits give low values 0.996 and 0.967 | locus YJL115W, strain asf1, hits give low values 0.991 | locus YJL129C, strain trk1, hits give low values 0.982 | locus YJL134W, strain LCB3, hits give low values 1 | locus YJL154C, strain vps35, hits give low values 0.981 | locus YJL164C, strain tpk1, hits give low values 0.997 | locus YJL166W, strain qcr8, hits give low values 0.972 | locus YJL168C, strain set2, hits give low values 1 | locus YJL187C, strain SWE1 (second series), hits give low values 1.01 | locus YJL187C, strain SWE1, hits give low values 0.996 | locus YJR043C, strain POL32, hits give low values 1.01 | locus YJR066W, strain TOR1, hits give low values 0.897
